{"source": "PubChem BioAssay (NCATS)", "note": "“And” between values parts separate entries of the source, which are not always exact repeats. Equal values may be shown once. Records with an inconclusive call do not appear. Some compounds were tested as several samples or in several runs, with calls that do not always agree. The source made the active and inactive calls. Calls follow the shape of the dose curve; as a rule, active = well fitted activation curve with a large enough effect; inconclusive = small, poorly fitted or top-dose-only effect; inactive = no such curve, though single readings can be large or run the other way. Potency is read from the fitted curve at half-maximal effect."}
{"target": "Cellular tumor antigen p53 (Homo sapiens) (UniProt P04637)", "sequence (P04637 whole entry, looked up)": "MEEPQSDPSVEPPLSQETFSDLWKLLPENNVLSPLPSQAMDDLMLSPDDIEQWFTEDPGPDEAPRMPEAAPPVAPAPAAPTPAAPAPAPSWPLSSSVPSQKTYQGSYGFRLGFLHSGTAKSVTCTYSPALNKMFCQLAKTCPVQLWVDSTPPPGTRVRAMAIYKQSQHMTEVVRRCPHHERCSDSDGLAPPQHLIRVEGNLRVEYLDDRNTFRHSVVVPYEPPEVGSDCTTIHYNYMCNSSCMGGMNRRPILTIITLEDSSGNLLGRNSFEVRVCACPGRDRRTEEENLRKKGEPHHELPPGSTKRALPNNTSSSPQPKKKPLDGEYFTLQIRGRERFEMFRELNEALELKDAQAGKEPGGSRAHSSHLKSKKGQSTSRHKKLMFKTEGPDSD", "assay": "Primary qHTS for small molecule compounds that upregulate eGFP-tagged delta133p53alpha (in N-terminal) cells. (AID 2060322); also: nearly all actives have a fitted effect of over 75% in size;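 as to activation: cells pre-induced with doxycycline then dosed without doxycycline; series mostly up to about 56 µM; 0% = DMSO vehicle and 100% = reference activator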", "settings": "NCI-H358 eGFP-delta133p53alpha fluorescence, 24 h; activation: hits give high values", "source_text": "Assay Development and Screening Technology\nNational Center for Advancing Translational Sciences (NCATS),\nNational Institute of Health (NIH), Rockville, Maryland\nCellular senescence (CS) is one of the hallmarks of aging and age-related diseases. Senescent cells are characterized by an irreversible growth arrest, an increase in senescence-associated beta-galactosidase (SA-beta-gal) activity and p16INK4a expression, an activation of the DNA damage response pathways, and the emergence of a senescence-associated secretory phenotype (SASP).\nDelta133p53alpha, a human/primate-specific p53 protein isoform, delays or inhibits the induction of CS and SASP in various types of human cells, including progeria-derived fibroblasts, primary normal astrocytes, and CD8+ T lymphocytes. Induction of delta133p53alpha with small molecule compounds may provide therapeutic opportunities for inhibition of senescence/SASP-associated pathologies in progeria syndromes, astrocyte-mediated neuroprotection in neurodegenerative diseases, and possibly prevention and treatment of a wider range of senescence- and aging-associated diseases.\nHere we report the development and validation of a cell-based quantitative high throughput screening (qHTS) assay in 1,536-well format. This qHTS assay uses the NCI-H358 cell line with doxycycline-inducible expression of enhanced green fluorescent protein (eGFP)-tagged delta133p53alpha, which allows efficient and highly quantitative measurement of the protein levels.\nPROTOCOL TABLE (as described by Inglese J, Shamu CE and Guy RK. 2007)\nSEQUENCE No. (e.g., 1, 2, 3, etc.); […] (e.g., Cells, Incubation, Reagent, etc.); VALUE; DESCRIPTION.\n1; Cells; 4uL; 800 doxycycline treated cells / well in doxycycline-free media, 1536-well black, clear-bottom low base Aurora microplates.\n2; Compounds; 23 nL; Kalypsis pin tool (Wako) equipped with 1536-well pin heads, 5-azacytidine positive control.\n3; Incubation; 24 hr; 37C, 5% CO2; 95% relative humidity.\n4; Aspiration; 1x; BioTek EL406 washer dispenser (Agilent).\n5; Fixing; 3.5% paraformaldehyde, BioTek EL406 washer dispenser (Agilent).\n6; Washing; 1x PBS; BioTek EL406 washer dispenser (Agilent).\n7; Nuclei staining; 1:1000 dilution of Hoechst 33342 (Thermofisher), BioTek EL406 washer dispenser (Agilent).\n8; Incubation; 20 min; in the dark at room temperature.\n9; Washing; 2x, 1x PBS (ThermoFisher), BioTek EL406 washer dispenser (Agilent).\n10; Reagent; 10 uL; 1x PBS per well, sealed with clear adhesive tape.\nNOTES (numbers refer to sequence numbers above).\n1. NCI-H358 cells expressing eGFP-tagged delta133p53alpha were grown in T75 culture flasks and treated with doxycycline for 24h, at 10 ng/ml for eGFP-D133p53a cells (N-terminal cell) and 100 ng/ml for D133p53a-eGFP cells (C-terminal cells). Cells were trypsinized, counted using a Counted 3 Automated Cell Counter (Thermo Fisher), and diluted to a concentration of 200,000 cells/ml. A Multidrop Combi Reagent Dispenser (ThermoFisher) was used to dispense 800 cells/well in […] of doxycycline-free media, into 1536-well black/clear bottom low base plates (AuroraMicroplates).\n2. After plating cells, 23 nl of compound library, DMSO vehicle control or positive control (5-azacytidine) were transferred by Pin Tool (Wako). The plate map layout was the same for each plate: (column 1) non-doxycycline treated cells + DMSO vehicle control; (column 2) doxycycline treated cells + DMSO vehicle control baseline; (column 3) doxycycline treated cells + positive control 57.5 uM final concentration 5-azacytidine; (column 4) doxycycline treated cells + serial dilution of 5-azacytidine, 16-point 1:2 titration spanning 1.8 nM to […] final concentration; (columns 5-48) doxycycline treated cells + titration of library compounds.\n3. Cells were incubated at 37 °C, 5 % CO2, 95% RH with breathable metal lid for 24h.\n4-10. […] After two washes, 10 ul of 1X PBS (Thermo Fisher) was dispensed to each well. Clear adhesive plate seals (VWR) were applied and plates stored at 4 °C.\n11. […]"}
{"smiles": "CC(C(=O)O)c1ccc(-c2ccccc2)c(F)c1", "note": "(stereo not given)", "activation": "3.78% (inactive)"}
{"smiles": "O=c1cc[nH]c(=S)[nH]1", "activation": "7.34% (inactive)"}
{"smiles": "CCS(=O)(=O)N1CC(CC#N)(n2cc(-c3ncnc4[nH]ccc34)cn2)C1", "activation": "4.89% (inactive)"}
{"smiles": "CC(C)S(=O)(=O)N[C@H]1CCOC[C@@H]1c1ccc(-c2ccc(C#N)s2)cc1", "activation": "-15% (inactive)"}
{"smiles": "CNC[C@H](O)c1ccc(O)c(O)c1", "activation": "2.51% (inactive) and 2.46% (inactive) and 10.6% (inactive)"}
{"smiles": "CCN1CCC[C@@H]1CNC(=O)c1ccc2c(c1)NC(=O)c1cccc(C)c1S2", "activation": "19.7% (inactive)"}
{"smiles": "CCCCn1ccc(N2CCC(c3ccccc3)CC2)c(Cl)c1=O", "activation": "-2.33% (inactive)"}
{"smiles": "CC[C@@H](C)Nc1cc(C(=O)NC2CC3CC[C@@H](C2)N3c2ccc(C(=O)C3CC3)cn2)c(C)cc1C(N)=O", "note": "(stereo not given in full)", "activation": "20.5% (inactive)"}
{"smiles": "COCCCc1sc(-c2ccccc2)nc1C(=O)Nc1ccccc1-c1nc2cc(CN3CCCC3)cnc2s1", "activation": "-4.33% (inactive)"}
{"smiles": "CC(=O)OC/C(=C/C(=O)O)CC[C@@H]1C(CO)=CC[C@@H]2C(C)(C)CCC[C@@]12C", "activation": "2.29% (inactive)"}
{"smiles": "CC(COc1ccccc1)NC(C)C(O)c1ccc(O)cc1", "note": "(stereo not given)", "activation": "18.6% (inactive)"}
{"smiles": "COc1cccc(N(C)C(=S)Oc2ccc3c(c2)CCCC3)n1", "activation": "25.4% (inactive) and -4.03% (inactive)"}
{"smiles": "CC(C)C(=O)O[C@@H]1[C@@H](O)[C@@H](O[C@H]2O[C@H](CO)[C@@H](O)[C@H](O)[C@H]2O)O[C@H](CO)[C@H]1O", "activation": "3.82% (inactive)"}
{"smiles": "C[C@@H](NCCc1ccc(O)cc1)[C@@H](O)c1ccc(O)cc1", "activation": "-21.6% (inactive)"}
{"smiles": "COc1cccc(-c2cc(F)ccc2C2Cc3nc(N)nc(C)c3C(=O)N2)n1", "note": "(stereo not given)", "activation": "2.86% (inactive)"}
{"smiles": "CS(=O)(=O)N(CC(=O)NCC1CC1)c1cc(C(F)(F)F)ccc1Cl", "activation": "-13% (inactive)"}
{"smiles": "Cc1ccc2nc(NC(=O)CSc3nc4c(c(=O)n3-c3ccccc3)SCC4)sc2c1", "activation": "24.2% (inactive) and -14.8% (inactive)"}
{"smiles": "CC(C)(O)c1ccc2c(c1)C(O)CC1C(C)(C(=O)O)CCCC21C", "note": "(stereo not given)", "activation": "5.34% (inactive)"}
{"smiles": "C/C=C(/C)C(=O)O[C@@H]1C[C@@H](OC(=O)CC(C)C)C2(C)C3C(=O)C=C(C)C2C3C1(C)C", "note": "(stereo not given in full)", "activation": "-29% (inactive)"}
{"smiles": "CC1=C(CCC(C)O[C@@H]2O[C@H](CO)[C@@H](O)[C@H](O)[C@H]2O)C(C)(C)CCC1=O", "note": "(stereo not given in full)", "activation": "-16.8% (inactive)"}
{"smiles": "Cc1cc(Nc2ncc3c(n2)N(C)C(=O)N(c2cc(NC(=O)c4cccc(C(F)(F)F)c4)ccc2C)C3)n(C)n1", "Potency": "0.432 µM (active)"}
{"smiles": "CN(C[C@@H]1COCCO1)S(=O)(=O)Nc1ccc2ccc3ncc(-c4cnn(C)c4)cc3c(=O)c2c1", "activation": "-1.43% (inactive)", "Potency": "8.63 µM (active)"}
{"smiles": "CC(=O)C1=C(O)C=C2Oc3c(C(C)=O)c(O)c(C)c(O)c3C2(C)C1=O", "note": "(stereo not given)", "activation": "47.4% (inactive)"}
{"smiles": "C=C(C)C(=O)O[C@H]1[C@H]2C(=C)C(=O)O[C@@H]2C[C@@H](C)/C=C\\C(=O)[C@](C)(O)[C@@H]1OC(C)=O", "Potency": "4.65 µM (active)"}
{"smiles": "CC(OC1OCCN(Cc2n[nH]c(=O)[nH]2)C1c1ccc(F)cc1)c1cc(C(F)(F)F)cc(C(F)(F)F)c1", "note": "(stereo not given)", "activation": "20.5% (inactive)"}
{"smiles": "C#Cc1cccc(Nc2ncnc3cc(OCCOC)c(OCCO)cc23)c1", "activation": "34% (inactive)"}
{"smiles": "O=C(O)[C@H](O)[C@@H](O)[C@H](O[C@@H]1O[C@H](CO)[C@H](O)[C@H](O)[C@H]1O)[C@H](O)CO", "activation": "-12.6% (inactive)"}
{"smiles": "Cc1ccc(Cc2c(C)nc3nc(SCC(=O)NCCN4CCNCC4)nn3c2C)cc1", "activation": "-9.67% (inactive)"}
{"smiles": "COc1cc(Nc2nc3ccccc3nc2NS(=O)(=O)c2ccc(NC(=O)c3ccc(C)c(OC)c3)cc2)cc(OC)c1", "activation": "-16.4% (inactive) and -17% (inactive)"}
{"smiles": "CC(C)c1cc(C(=O)N2CC[C@@H](NC(=O)C3CC3)C2)n[nH]1", "activation": "-7.67% (inactive)"}
{"smiles": "O=C1COC2(CCN(S(=O)(=O)c3ccc(-c4ccc5cccnc5c4)cc3)CC2)CN1C1CC1", "activation": "-15.7% (inactive)"}
{"smiles": "C#C[C@]1(O)CC[C@H]2[C@H]3CCc4cc(OC)ccc4[C@H]3CC[C@@]21C", "activation": "-30% (inactive)"}
{"smiles": "CC(C)[C@@H]1CC[C@@H](C)C[C@@H]1P(=O)(c1ccccc1)c1ccccc1", "activation": "-3.04% (inactive)"}
{"smiles": "C[C@@H]1CN(CC(=O)Nc2ccc3c(c2)Cc2cccc(-c4cc(=O)cc(N5CCOCC5)o4)c2S3)C[C@H](C)O1", "Potency": "27.3 µM (active)"}
{"smiles": "CC1(COc2ccc3c(c2)ncn3-c2ccc3cccc(N4CCC(N)CC4)c3n2)COC1", "Potency": "21.3 µM (active)"}
{"smiles": "CS(=O)(=O)N1CCc2c(-c3cnc(N)nc3)nc(N3CCOCC3)nc21", "activation": "26% (inactive)"}
{"smiles": "CC(=O)OC1CC2(C)C3=CCC4(C)C5C(O)C(O)C(C(C)C)C5(C)CCC4(C)C3CCC2C(C)(C)C1OC1OC(CO)C(O)C(O)C1O", "note": "(stereo not given)", "activation": "-1.53% (inactive)"}
{"smiles": "COc1cc2c(cc1O)C1(OC)Cc3ccc4c(c3C1N(C)CC2)OCO4", "note": "(stereo not given)", "activation": "20.5% (inactive)"}
{"smiles": "CCOC(=O)C(O)c1ccccc1", "note": "(stereo not given)", "activation": "-24.3% (inactive)"}
